Assay outcomes: PubChem BioAssay, National Center for Advancing Translational Sciences (NCATS)
Rows were chosen to be rich in hits. Some 19% of all compounds tested hit in one or more screens of this group.
TDP1 cell noCPT – qHTS for Inhibitors of human tyrosyl-DNA phosphodiesterase 1 (TDP1): qHTS in cells in absence of CPT; DT40 Tdp1-/- hTDP1 cells, no CPT, ATP luminescence, 48 h; Potency, µM (titrated, usually from 46.2 µM), hits mostly inhibitors; 420,000 tested, 15% active; note: nearly all actives have a fitted effect of over 55% in size
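Compound effects on proliferation are scored in DT40 Tdp1-/-;hTDP1 cells in the absence of CPT. ATP levels (CellTiter-Glo luminescence) are recorded after a ≥48 hr, 37 °C incubation.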
DT40 TDP1 CPT – growth inhibition of DT40 Tdp1-/-;hTDP1 cells with camptothecin (screen for TDP1 inhibitors); chicken DT40 Tdp1-/-;hTDP1 cells + 20 nM CPT, ATP luminescence, 48 h; Potency, µM (titrated, usually from 46.2 µM), usual class: inhibitors; 420,000 tested, 12% active; AID 686979; note: nearly all actives have a fitted effect of over 55% in size
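Chicken DT40 Tdp1-/- cells stably complemented with human TDP1 were seeded at 400 cells/well in medium containing 20 nM camptothecin, exposed to pin-transferred compounds, and grown at 37 °C for at least 48 hr. Viability was read as ATP luminescence.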
VP16 counter – counter-screen for ROR gamma inhibitors: Gal4-VP16 reporter. Drosophila S2 Gal4-VP16 UAS-luciferase, luminescence, 20 h. Potency, µM (titrated, usually from 53.6 µM), usual class: inhibitors. 310,000 tested, 3.5% active;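 note: Gal4-VP16 expression switched on by copper sulfate through the metallothionein promoter; nearly all actives have a fitted effect of over 50% in size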
TDP1 inh – TDP1 (human) enzyme inhibition; Q9NUW8; recombinant TDP1, AlphaScreen DNA substrate cleavage; Potency, µM (doses to about 130 µM), usual class: inhibitors; 350,000 tested, 0.28% active; AID 485290; note: nearly all actives have a fitted effect of over 40% in size
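Tdp1 1 nM final; 15 min RT w/ cpd; substrate 15 nM, 5 min; beads 10 ug/ml, 10 min; AlphaScreen read. Neg ctrl: no enzyme.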
RORgamma inh – blocks mouse ROR gamma transcriptional activity; Drosophila S2 Gal4-RORgamma UAS-luciferase reporter, 20 h; 310,000 tested, 5.4% active; Potency, µM (titrated, usually from 53.6 µM), actives largely listed as inhibitors; note: nearly all actives have a fitted effect of over 60% in size
Target sequence (P51450 whole entry, looked up, the tested form may be a part): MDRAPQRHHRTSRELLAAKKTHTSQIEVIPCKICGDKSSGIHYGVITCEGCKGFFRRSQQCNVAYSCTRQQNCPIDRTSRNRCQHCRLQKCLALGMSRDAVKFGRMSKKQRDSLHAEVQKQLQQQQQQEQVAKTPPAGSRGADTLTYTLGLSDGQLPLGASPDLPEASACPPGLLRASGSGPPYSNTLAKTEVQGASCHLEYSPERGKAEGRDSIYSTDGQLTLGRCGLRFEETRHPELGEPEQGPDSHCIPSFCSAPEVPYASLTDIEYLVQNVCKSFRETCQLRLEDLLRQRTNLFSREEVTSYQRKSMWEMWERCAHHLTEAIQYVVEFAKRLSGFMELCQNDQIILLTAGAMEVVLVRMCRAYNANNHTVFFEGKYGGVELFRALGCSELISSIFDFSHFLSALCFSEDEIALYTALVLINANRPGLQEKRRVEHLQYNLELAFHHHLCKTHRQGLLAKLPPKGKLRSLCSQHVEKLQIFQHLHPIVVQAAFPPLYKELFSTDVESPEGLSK
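ROR gamma transcriptional activity was tracked as Gal4-UAS luciferase output in stably transfected Drosophila Schneider cells, with compound added 1 hr before 700 uM copper sulfate induction and a 20 hr ambient-temperature incubation.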
Each line names hits and unclear results; the compound was inactive in the other large screens. Calls come from the whole dose curve; as a rule, active = well fitted curve in the direction sought with a large enough effect; inconclusive = small, poorly fitted or top-dose-only effect, or another doubt; inactive = no such curve, though single readings can be large; an effect the other way counts as inactive or inconclusive.

COc1cc(-c2cc(N)n(S(=O)(=O)c3ccc(F)cc3)n2)cc(OC)c1OC	TDP1 cell noCPT 18µM, DT40 TDP1 CPT 16µM, VP16 counter inconclusive, RORgamma inh inconclusive
N#Cc1ccccc1NC(=O)C(=O)NCCc1csc2nc(-c3cccc(F)c3)nn12	none (no result: VP16 counter, RORgamma inh)
Cn1nc(-c2ccc(OCC(=O)Nc3ccccc3)cc2)c2ccccc2c1=O	TDP1 cell noCPT 26µM, DT40 TDP1 CPT 23µM
O=C1NC(=S)NC1=Cc1ccc(Cl)cc1Cl	none (no result: VP16 counter, TDP1 inh, RORgamma inh)
O=C(CCNS(=O)(=O)c1ccccc1C(F)(F)F)N1CCN(C(c2ccccc2)c2ccccc2)CC1	TDP1 cell noCPT 8.2µM, DT40 TDP1 CPT 11.6µM (no result: VP16 counter, RORgamma inh)
COc1ccc(/C(C)=N/Nc2ccccc2Cl)c(O)c1	VP16 counter inconclusive, TDP1 inh 40µM
Oc1ccc(Nc2nc(-c3ccc(Cl)cc3)cs2)cc1	VP16 counter 14.1µM, RORgamma inh inconclusive (no result: TDP1 cell noCPT, DT40 TDP1 CPT)
O=c1[nH]c(=O)n(C2CCCCC2)c(O)c1C1=Nc2ccccc2SC(c2ccc(Cl)cc2)C1 (centres undefined)	none (no result: VP16 counter, RORgamma inh)
Cc1ccc(-c2nc3cnccn3c2Nc2ccccc2)o1	TDP1 cell noCPT 21µM, DT40 TDP1 CPT 21µM, RORgamma inh inconclusive
CC[C@@H](C)[C@H](NC(=O)CNC(=O)Cc1c(C)c2c(cc(C)c3c(C)coc32)oc1=O)C(=O)O	none (no result: TDP1 inh)
CC(C)(C)OC(=O)N1Cc2cc3ccccc3nc2C1CO (centres undefined)	TDP1 cell noCPT inconclusive
CNC(=S)Nc1ccc(C)cc1	RORgamma inh inconclusive
CN(c1ccccc1)S(=O)(=O)c1ccc(C(=O)Nc2cccc(S(=O)(=O)N3CCOCC3)c2)cc1	TDP1 cell noCPT 7.3µM, DT40 TDP1 CPT 7.3µM (no result: VP16 counter, TDP1 inh, RORgamma inh)
CCOc1cc(C2NC(=S)NC(C)=C2C(=O)Nc2ccccc2)ccc1O (centres undefined)	none
COc1ccc(CC(=O)Oc2ccc(C)cc2C)cc1	none (no result: TDP1 inh)
N#CCC(=O)N/N=C\c1cc(Br)ccc1OC/C=C/c1ccccc1	TDP1 cell noCPT 25.9µM, DT40 TDP1 CPT 14.6µM
CCOc1cccc(C(=O)NC(=S)Nc2ccc3c(c2)OCCO3)c1	TDP1 cell noCPT inconclusive, RORgamma inh 7.9µM
Cc1ccc(C)c(CNC(=O)c2ccc3c(c2)nc2n3CCCCC2)c1	TDP1 cell noCPT 18µM, DT40 TDP1 CPT inconclusive (no result: VP16 counter, RORgamma inh)
CCc1ccccc1NC(=O)Cn1nc(C(F)(F)F)c2c1CCCC2	TDP1 cell noCPT inconclusive (no result: VP16 counter, RORgamma inh)
COc1ccc(-c2nnc(SCC(=O)NCc3ccc(C)cc3)nc2-c2ccc(OC)c(OC)c2)cc1OC	TDP1 cell noCPT 18µM, DT40 TDP1 CPT 15µM (no result: VP16 counter, RORgamma inh)
CCOc1ccc(S(=O)(=O)N/N=C2/CC(c3ccccc3)Oc3ccccc32)cc1 (centres undefined)	TDP1 cell noCPT 16.4µM, DT40 TDP1 CPT inconclusive, RORgamma inh inconclusive
CCCC(=O)N(Cc1cc2cc(OC)ccc2[nH]c1=O)c1ccccc1OC	TDP1 cell noCPT inconclusive, DT40 TDP1 CPT 14.6µM (no result: VP16 counter, TDP1 inh, RORgamma inh)
CN=c1sc2ccccc2n1CC(O)COc1ccccc1 (centres undefined)	TDP1 cell noCPT 18.4µM, DT40 TDP1 CPT inconclusive
O=C(Cc1cccs1)N1CCN=C1SCc1ccc(F)cc1	VP16 counter inconclusive
CNC(=O)c1cccc(NC(=O)C(C)c2ccc3cc(OC)ccc3c2)c1 (centres undefined)	TDP1 cell noCPT inconclusive, DT40 TDP1 CPT inconclusive (no result: TDP1 inh)
COc1ccccc1C(=O)Nc1ccnn1C1CCN(C/C=C/c2ccccc2)CC1	TDP1 cell noCPT inconclusive, DT40 TDP1 CPT 23.1µM
NC(=O)CC(NC(=O)Cc1ccc(Br)cc1)c1ccc(NCC2CC2)c([N+](=O)[O-])c1 (centres undefined)	TDP1 cell noCPT inconclusive, DT40 TDP1 CPT inconclusive
CC12CC3CC(C)(C1)CC(C(=O)NNC(=O)c1ccncc1)(C3)C2	none
COC(=O)[C@]1(C)N[C@H](c2ccc(SC3CCCCC3)cc2)[C@@H]2C(=O)N(C)C(=O)[C@@H]21	TDP1 cell noCPT 16µM, DT40 TDP1 CPT inconclusive (no result: VP16 counter, RORgamma inh)
O=C(Nc1cccc(Cl)c1)c1ccc(NCC2CCCO2)c([N+](=O)[O-])c1 (centres undefined)	TDP1 cell noCPT inconclusive
COC(=O)CNC(c1ccccc1)c1cc(Br)ccc1NC(=O)CCN1CCOCC1 (centres undefined)	TDP1 cell noCPT 1.64µM, DT40 TDP1 CPT 2.59µM, VP16 counter 14.1µM, RORgamma inh inconclusive
COCCn1c(N2CCN(c3ccc(OC)cc3)CC2)nc2c1c(=O)n(C)c(=O)n2C	TDP1 cell noCPT inconclusive, DT40 TDP1 CPT inconclusive
O=C(C1CCCCC1)N(Cc1cccnc1)c1nc2c(F)cc(F)cc2s1	TDP1 cell noCPT 15µM, DT40 TDP1 CPT 21µM (no result: VP16 counter, RORgamma inh)
O=C(Cc1cccc(NC(=O)C2CCCN(C(=O)C3CCCC3)C2)c1)Nc1ccc(C(=O)N2CCOCC2)cc1 (centres undefined)	TDP1 cell noCPT inconclusive, DT40 TDP1 CPT 16µM (no result: VP16 counter, TDP1 inh, RORgamma inh)
C=CCn1c(N2CCN(c3ccc(OC)cc3)CC2)nc2c1c(=O)n(C)c(=O)n2C	TDP1 cell noCPT 18µM, DT40 TDP1 CPT 21µM
C#CCN1C(=O)C(O)(CC(=O)/C=C/c2ccco2)c2ccccc21 (centres undefined)	TDP1 cell noCPT 3.7µM, DT40 TDP1 CPT 5.8µM, VP16 counter inconclusive
Nn1c(SCC(=O)Nc2ccc3c(c2)OCCO3)nncc1=O	none
Cc1ccc(C=NNc2ccc([N+](=O)[O-])cn2)cc1	DT40 TDP1 CPT inconclusive (no result: VP16 counter, TDP1 inh, RORgamma inh)
COc1cc(/C=C(/C#N)c2nc3ccccc3[nH]2)ccc1OCc1ccc(C(=O)O)o1	none
CCC(NC(=S)Nc1ccccc1)C(=O)O (centres undefined)	none
CN(Cc1ccccc1N1CCCC1)C(=O)c1cc2cc(Cl)ccc2o1	DT40 TDP1 CPT 12µM (no result: VP16 counter, RORgamma inh)
CC(=O)C1=C(O)C(=O)N(Cc2ccccc2)C1c1ccco1 (centres undefined)	TDP1 inh 0.794µM
COc1ccc(-n2cc(C(=O)NCc3ccc(Cl)cc3)c3ccccc3c2=O)cc1	TDP1 cell noCPT inconclusive, DT40 TDP1 CPT inconclusive (no result: VP16 counter, RORgamma inh)
O=C(c1ccc(F)cc1)C(CN1CCOCC1)c1ccccc1 (centres undefined)	TDP1 cell noCPT 1.3µM, DT40 TDP1 CPT 1.8µM, VP16 counter 11µM, RORgamma inh 5.6µM
COCc1cc(=O)[nH]c(/N=C(\N)Nc2ccc(Cl)c(Cl)c2)n1	none
